Source: PubChem BioAssay
DT40 TDP1 no CPT – qHTS for Inhibitors of human tyrosyl-DNA phosphodiesterase 1 (TDP1): qHTS in cells in absence of CPT | actives 15% (n = 420,000) | DT40 Tdp1-/- hTDP1 cells, no CPT, ATP luminescence, 48 h | Potency, µM (series often up to 46.2 µM), inactives show at the highest dose activity change, negative = growth inhibition, actives largely listed as inhibitors; further: potency means the concentration at half of the fitted maximal effect; on the % scale 0 is the no-effect control and ±100 the full control effect; nearly all actives have a fitted effect of over 55% in size
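Growth of hTDP1-complemented DT40 Tdp1-knockout cells is measured by ATP luminescence after at least 48 hr compound exposure at 37 °C, with DMSO substituting for the 20 nM CPT used in the parallel screen.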
TGFb SMAD3 inh – blocks TGF-b signaling. Potency, µM (titrated, usually from 46.1 µM), for inactives: at the top dose activity, negative = inhibition, usual class: inhibitors. actives 1.2% (n = 410,000). HepG2 CAGA-GFP TGF-b/SMAD3 reporter, GFP fluorescence, 18 h; TGF-beta stimulated, 500 pg/mL final; further: potency means the concentration at half of the fitted maximal effect; on the % scale 0 is the no-effect control and ±100 the full control effect; nearly all actives have a fitted effect of over 65% in size
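HEPG2 CAGA-GFP, 1000 cells/well; 2 h settle, 37 C; cpd via pin tool; TGF-b 500 pg/mL final; 18 h, 37 C; GFP imaging ex488/em500-530; %Activity normalised to -TGF-b and +DMSO controls; CRC fit, curve class.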
TDP1 block – inhibitors of human tyrosyl-DNA phosphodiesterase TDP1; Q9NUW8; recombinant TDP1, AlphaScreen DNA substrate cleavage; Potency, µM (series often up to 130 µM), inactives show at the top dose activity change, negative = inhibition, most hits filed as inhibitors; actives 0.28% (n = 350,000); AID 485290; further: potency means the concentration at half of the fitted maximal effect; on the % scale 0 is the no-effect control and ±100 the full control effect; nearly all actives have a fitted effect of over 40% in size
Target sequence (Q9NUW8 whole entry, looked up): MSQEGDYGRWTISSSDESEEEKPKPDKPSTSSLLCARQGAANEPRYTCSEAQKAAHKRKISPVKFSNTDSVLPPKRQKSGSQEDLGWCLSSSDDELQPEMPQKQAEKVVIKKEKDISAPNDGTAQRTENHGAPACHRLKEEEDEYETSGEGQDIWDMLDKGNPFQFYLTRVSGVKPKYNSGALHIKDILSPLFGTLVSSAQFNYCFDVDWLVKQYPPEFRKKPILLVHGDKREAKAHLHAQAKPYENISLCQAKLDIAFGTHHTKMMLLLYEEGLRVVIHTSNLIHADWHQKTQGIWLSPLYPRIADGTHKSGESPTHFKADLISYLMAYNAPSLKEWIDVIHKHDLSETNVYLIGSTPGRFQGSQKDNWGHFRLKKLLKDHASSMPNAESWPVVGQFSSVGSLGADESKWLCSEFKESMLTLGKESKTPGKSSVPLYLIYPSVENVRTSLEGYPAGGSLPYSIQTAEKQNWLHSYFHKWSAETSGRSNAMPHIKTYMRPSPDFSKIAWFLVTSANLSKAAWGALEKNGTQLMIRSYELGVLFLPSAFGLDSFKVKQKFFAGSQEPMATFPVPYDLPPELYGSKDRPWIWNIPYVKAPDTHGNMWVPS
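Tdp1 1 nM final; 15 min RT w/ cpd; substrate 15 nM, 5 min; beads 10 ug/ml, 10 min; AlphaScreen read. Neg ctrl: no enzyme.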
HepG2 viability – kills HepG2 cells in TGF-b inhibitor counter-screen; HepG2 CAGA-GFP viability, ATP luminescence, 18 h; Potency, µM (series often up to 46.1 µM), inactives show top-dose activity change, negative = cytotoxicity, usual class: cytotoxic; actives 0.76% (n = 410,000); further: potency means the concentration at half of the fitted maximal effect
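HepG2 CAGA-GFP cells (1000/well, DMEM with 1% FBS) received compound, then TGF-beta at 500 pg/mL final, and were incubated 18 hours at 37 degrees C. Viability was read by CellTiter-Glo luminescence. Media-only wells were set as complete cell-killing and DMSO as no toxicity.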
IL1B secr inh – inflammasome signaling inhibition, IL-1 beta readout. THP-1 LPS/ATP IL-1B secretion, AlphaLISA, 16 h; stronger effect = lower value. AID 743279. activity change, % at 57.5 µM. actives 4.7% (n = 360,000); in the data active means activity change below about -50%; inconclusive means mostly about -30% to -49%; further: on the % scale 0 is the no-effect control and ±100 the full control effect
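THP-1 cells pretreated 1 hr with compounds (up to 57.5 uM final), then stimulated with LPS (250 ng/mL final) plus ATP (1.25 mM final); secreted IL-1B measured by AlphaLISA after 16 hr, decreased signal indicating inhibition.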
TDP1 cell CPT – growth inhibition of DT40 Tdp1-/-;hTDP1 cells with camptothecin (screen for TDP1 inhibitors). chicken DT40 Tdp1-/-;hTDP1 cells + 20 nM CPT, ATP luminescence, 48 h. Potency, µM (doses to about 46.2 µM), for the others: at the top dose activity change, negative = growth inhibition, hits mostly inhibitors. actives 12% (n = 420,000). AID 686979; further: potency means the concentration at half of the fitted maximal effect; on the % scale 0 is the no-effect control and ±100 the full control effect; nearly all actives have a fitted effect of over 55% in size
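Cell growth measured by CellTiter-Glo luminescence after a minimum 48 h, 37 C compound exposure with 20 nM CPT in Tdp1-knockout DT40 cells stably expressing hTDP1, seeded 400/well; qHTS titration format.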
The depositor's hits bear a star; [ ] = remark or other dose. Compounds with a hit are over-represented: about 19% of the library has one in this group of screens. Unless noted, the call rests on the fitted dose curve; in most records, active means well fitted curve in the direction sought with a large enough effect; inconclusive means small, poorly fitted or top-dose-only effect, or another doubt; inactive means no such curve, though single readings can be large; an effect the other way counts as inactive or inconclusive.

Results for N#CC1=C(SCC(=O)NCc2ccccc2)NC(=O)CC1c1ccco1 (centres undefined) ?
DT40 TDP1 no CPT: 23µM*; TGFb SMAD3 inh: -4%; TDP1 block: 3%; HepG2 viability: -4%; IL1B secr inh: -19; TDP1 cell CPT: inconclusive

What do the screens show for `COC(=O)N/N=C/c1cn(CCCOc2ccccc2)c2ccccc12`?
DT40 TDP1 no CPT: inconclusive; TGFb SMAD3 inh: inconclusive; TDP1 block: 1%; HepG2 viability: -24%; IL1B secr inh: -22; TDP1 cell CPT: 26µM*

Results for CCOc1ccc(-c2cn3nc(CC(C)C)sc3n2)cc1 ?
DT40 TDP1 no CPT: inconclusive; TGFb SMAD3 inh: -15%; TDP1 block: 2%; HepG2 viability: -23%; TDP1 cell CPT: -18%

Results for COCC#Cc1ccc2c(c1)O[C@@H](CN(C)S(=O)(=O)c1cccc(F)c1)[C@@H](C)CN([C@H](C)CO)S2(=O)=O ?
DT40 TDP1 no CPT: 18µM*; TGFb SMAD3 inh: 3%; HepG2 viability: -19%; IL1B secr inh: -1; TDP1 cell CPT: inconclusive

How did CCCCCCCCN1C(=O)[C@H](CC(=O)NCCCOC)C[C@@]2(C(=O)OCC)CCCC=C12 do in these assays?
DT40 TDP1 no CPT: 12µM*; IL1B secr inh: inconclusive; TDP1 cell CPT: 23µM*

What do the screens show for `CCc1ccc2c(c1)N(CC(C)CN(C)C)c1ccccc1S2` (centres undefined)?
DT40 TDP1 no CPT: 15µM*; TDP1 cell CPT: inconclusive

What do the screens show for `COc1ccc2c(c1)C(=O)[C@H](OC(=O)N[C@H]1CCCc3ccccc31)[C@@H](c1ccc(OC)c(Br)c1)O2`?
TDP1 block: 1%

How did CCOC(=O)c1ccccc1NC(=O)c1c(C)oc2ncnc(N3CCOCC3)c12 do in these assays?
DT40 TDP1 no CPT: 21µM*; TGFb SMAD3 inh: -2%; TDP1 block: 1%; HepG2 viability: -4%; TDP1 cell CPT: inconclusive

How did Cc1nnc(N2CCN(c3cccc(Cl)c3)CC2)c2c1nnn2Cc1ccc(F)cc1 do in these assays?
DT40 TDP1 no CPT: inconclusive; TGFb SMAD3 inh: 4%; TDP1 block: 7%; HepG2 viability: 1%; TDP1 cell CPT: -30%

Results for CC1(C(=O)Nc2cccc(C#N)c2)CCN1C(=O)Cc1ccc(-c2ccccc2)cc1 (centres undefined) ?
DT40 TDP1 no CPT: 2.6µM*; TGFb SMAD3 inh: -28%; HepG2 viability: -16%; IL1B secr inh: 0; TDP1 cell CPT: 4.1µM*

Results for COc1cc(/C=N/NC(=O)c2cccc([N+](=O)[O-])c2)ccc1OCc1ccccc1 ?
DT40 TDP1 no CPT: inconclusive; TGFb SMAD3 inh: 13%; TDP1 block: -5%; HepG2 viability: -25%; IL1B secr inh: -3; TDP1 cell CPT: inconclusive

Results for O=C(CCn1c(=O)[nH]c2ccccc2c1=O)N1CCN(c2ccc(Cl)cc2)CC1 ?
DT40 TDP1 no CPT: -25%; TGFb SMAD3 inh: -14%; TDP1 block: 4%; HepG2 viability: -1%; IL1B secr inh: 23; TDP1 cell CPT: inconclusive

How did Nc1cc(N)cc(Cc2ccccc2)c1 do in these assays?
DT40 TDP1 no CPT: -10%; TGFb SMAD3 inh: 22%; HepG2 viability: -16%; IL1B secr inh: -16; TDP1 cell CPT: -13%

How did OC(COc1ccc(OCC(O)CN2CCCCCC2)cc1)CN1CCCCCC1 (centres undefined) do in these assays?
DT40 TDP1 no CPT: inconclusive; TGFb SMAD3 inh: -4%; TDP1 block: 1%; HepG2 viability: 0%; IL1B secr inh: inconclusive; TDP1 cell CPT: -20%

Results for COc1cccc(NC(=O)COC(=O)CCCC2=NS(=O)(=O)c3ccccc3N2)c1 ?
DT40 TDP1 no CPT: 23%; TGFb SMAD3 inh: 8%; TDP1 block: 2%; HepG2 viability: -20%; IL1B secr inh: -9; TDP1 cell CPT: 0%

Results for COc1cc(/C=N/NC(=O)c2cc(-c3ccco3)nc3ccccc23)cc(OC)c1O ?
DT40 TDP1 no CPT: inconclusive; TGFb SMAD3 inh: -10%; TDP1 block: 3%; HepG2 viability: -19%; IL1B secr inh: 29; TDP1 cell CPT: 10µM*

Results for CCN(CC(=O)NCc1cccs1)C(=O)c1cccc(S(=O)(=O)Nc2ccccc2Cl)c1 ?
DT40 TDP1 no CPT: -10%; TGFb SMAD3 inh: 9%; TDP1 block: -3%[0.505 µM]; HepG2 viability: -23%; IL1B secr inh: 2; TDP1 cell CPT: -12%

Results for CCCCS(=O)(=O)N1CCc2nc(-c3ccccc3)c3c(c2C1)CO[C@@H](C)C3 ?
TDP1 block: -2%[21 µM]

Results for O=C(CN1CCCCCC1=O)N1CCN(S(=O)(=O)c2cccs2)CC1 ?
DT40 TDP1 no CPT: 1%; TGFb SMAD3 inh: 4%; TDP1 block: 5%; HepG2 viability: 4%; IL1B secr inh: -8; TDP1 cell CPT: -13%

Results for CC(C)c1ccc(Nc2ccc(C(=O)O)cc2[N+](=O)[O-])cc1 ?
DT40 TDP1 no CPT: -4%; TGFb SMAD3 inh: inconclusive; HepG2 viability: -25%; IL1B secr inh: 32; TDP1 cell CPT: 0%

What do the screens show for `O=C(Nc1cc(-c2nc3ccccc3o2)ccc1Cl)c1ccc(N2CCCCC2)c([N+](=O)[O-])c1`?
DT40 TDP1 no CPT: 18µM*; TGFb SMAD3 inh: 0%; TDP1 block: -6%; HepG2 viability: 0%; TDP1 cell CPT: inconclusive

How did O=C1NC(=S)S/C1=C\c1cc2ccccc2nc1N1CCCCC1 do in these assays?
DT40 TDP1 no CPT: 21µM*; TGFb SMAD3 inh: -5%; TDP1 block: 3%; HepG2 viability: -5%; IL1B secr inh: 63; TDP1 cell CPT: 21µM*

How did Cc1cccc(NS(=O)(=O)c2cccc(C(=O)N3CCCC(C(F)(F)F)C3)c2)c1 (centres undefined) do in these assays?
DT40 TDP1 no CPT: inconclusive; TGFb SMAD3 inh: 3%; HepG2 viability: -48%; IL1B secr inh: 0; TDP1 cell CPT: inconclusive

How did CCOc1ccc(/C=N/NC(=O)c2cc(-c3ccccc3)nc3ccccc23)cc1O do in these assays?
DT40 TDP1 no CPT: inconclusive; TGFb SMAD3 inh: -24%; HepG2 viability: -41%; IL1B secr inh: 29; TDP1 cell CPT: inconclusive

Results for Cc1cccc(C(=O)NC(=S)Nc2ccc(S(=O)(=O)N(C)c3ccccc3)cc2)c1 ?
DT40 TDP1 no CPT: 13µM*; TGFb SMAD3 inh: 3%; TDP1 block: 5%; HepG2 viability: -20%; IL1B secr inh: 24; TDP1 cell CPT: inconclusive
